Our source for the survival values is PubChem BioAssay AID463173 (ICCB-Longwood Screening Facility, Harvard Medical School, 2010).

The campaign covered roughly 52,000 compounds. About 4,300 (8.3%) were called active. Cut-off read from the data, not from the text of the source: active = survival mostly below about 52% (no sharp cut-off); inactive = mostly above about 56%. This excerpt belongs to a sample that is enriched for actives.

This test has as its system DeltatarO mutant. As to the kind of experiment: growth inhibition of S. aureus wild type versus tarO mutant, primary screen, teichoic acid synthesis inhibitors, RN4220, OD600 (AID 463173). The conditions noted are these: OD600, 18 h, hits give low values, screened at 18.75 µg/mL (by protocol).
As to `Cc1ccc(-n2nnc(-c3nsc(NC(=O)c4ccccc4C)n3)c2C)cc1Cl`, the survival was 134% (inactive).

For `Cc1cc(=O)n(Cc2c(F)cccc2Cl)c2c1c(C)nn2C`, the survival is 81% (inactive).

Regarding `CN(C)c1ccc(C(CNC(=O)c2c(F)cccc2Cl)N2CCOCC2)cc1` (stereo not given), the survival was 25% (active).

As to `CCOc1ccc(CCNC(=O)CCCn2c(=O)c3cccn3c3ccccc32)cc1`, the survival was 72% (inactive).

Consider `CCOc1ccccc1C(=O)Nc1cccc(-c2nc3ccccc3s2)c1`, for which the survival was 41% (active).

On to `COC(=O)c1ccc(Cl)cc1NC(=O)N(Cc1ccc(OC)cc1)C1CCN(C(C)=O)CC1`, for which the survival was -5% (active).

Consider `CCOC(=O)c1cc(C(=O)OCC)c(=S)[nH]c1O`, for which the survival was 98% (inactive).

In the case of `CCc1ccccc1Nc1sc(C(=O)c2ccccc2)c(N)c1S(=O)(=O)c1ccccc1`, the survival is 119% (inactive).

With `COc1ccc(CNC(=O)CN(c2cc(C)cc(C)c2)S(=O)(=O)c2c(C)[nH]c(=O)[nH]c2=O)cc1`, the survival was 86% (inactive).

Regarding `Cc1c(Cl)cccc1NC(=O)c1cc(S(=O)(=O)N2CCCCC2)cn1C`, the survival was 99% (inactive).

For `CC(C)c1ccc2oc(-c3cccc(NC(=O)c4ccc5c(c4)OCCO5)c3)nc2c1`, the survival is 28% (active).

Take `CCOc1ccc(NC(=O)CSc2nnc(-c3ccc(C)cc3)c(-c3ccc(C)cc3)n2)cc1`: the survival is 115% (inactive).

As for `COC(=O)c1cnn2c(C(F)(F)F)cc(-c3ccccc3)nc12`, the survival is 68% (inactive).

Consider `COc1cc(C(CC(=O)NCc2ccccc2)N2Cc3ccccc3C2=O)cc(OC)c1OC` (stereo not given), for which the survival is 135% (inactive).

Regarding `CC1=C(C(=O)OCC2CCCCC2)C(c2ccc(Cl)cc2Cl)CC(=O)N1` (stereo not given), the survival is 82% (inactive).

Take `Cc1ccc(C)c(N2CCN(C(=O)c3cc4cc5ccc(C)cc5nc4o3)CC2)c1`: the survival is 90% (inactive).

As to `O=C(Nc1ccc(Cl)c(-c2nc3ccccc3o2)c1)c1ccc(-c2cccc([N+](=O)[O-])c2)o1`, the survival is 37% (active).

With `O=C1CC(c2ccccc2)Cc2[nH]c(=O)c(C(=O)Nc3cccc(F)c3)cc21` (stereo not given), the survival was 89% (inactive).

`COC(=O)c1cc2oc3ccccc3c2n1Cc1c(F)cccc1Cl`: the survival is 118% (inactive).

Regarding `Cc1c(Cl)cccc1NC(=O)Cn1nnc2sc3c(c2c1=O)CCCC3`, the survival is 75% (inactive).

With `CCCOc1ccc(CNC(=O)Cn2c(=O)oc3ccccc32)cc1`, the survival was 80% (inactive).

As for `CN(C)C(=O)CSc1ccc(-c2ccc(F)cc2)nn1`, the survival was 92% (inactive).

Regarding `O=C1C2C3C=CC(C3)C2C(=O)N1c1ccc(Cl)cc1` (stereo not given), the survival was 70% (inactive).

Take `CC1C(=O)NN=C1C(=O)N/N=C\c1cccnc1` (stereo not given): the survival is 87% (inactive).

Turning to `CCn1nc(-c2ccccc2)c(-c2ccccc2)c(C(=O)Nc2ccccc2C(N)=O)c1=O`, the survival was 77% (inactive).

On to `CCCc1ccc(OC(C)C(=O)Nc2sc3c(c2C(=O)OC)CCCCC3)cc1` (stereo not given), for which the survival was 9% (active).

As for `CCOC(=O)c1cc(OC(=O)c2ccc(C)cc2)n(-c2ccccc2)n1`, the survival was 137% (inactive).

For the compound `CCN1CCN(CCCNC(=O)c2cc3c(s2)-c2ccccc2OC3)CC1`, the survival was 88% (inactive).

Turning to `Cc1ccc(NC(=O)C2CCCN(S(=O)(=O)c3ccc4c(c3)oc(=O)n4C)C2)cc1Cl` (stereo not given), the survival is 76% (inactive).

Turning to `COc1ccc(C2NCCS2)cc1` (stereo not given), the survival was 65% (inactive).

As for `O=C(O)CN1CCCCC1`, the survival was 89% (inactive).

Regarding `CCOc1ccc(NC(=O)c2cc3c(C)nn(-c4ccccc4)c3s2)cc1`, the survival is 75% (inactive).

With `COc1ccccc1CNS(=O)(=O)c1cc(-c2cc(C)no2)ccc1C`, the survival was 102% (inactive).

As for `CCOC(=O)c1ccc(NC(=O)Cn2nc(C)c3nn(-c4ccc(Cl)cc4)c(C)c3c2=O)cc1`, the survival is 102% (inactive).

`Cc1ccc(CN(Cc2ccco2)C(=O)COc2ccc(C)c(C)c2)cc1`: the survival was 68% (inactive).

With `Cc1ccn2c(Nc3ccc4c(c3)OCCO4)c(-c3ccc(C)o3)nc2c1`, the survival was 58% (active).

Take `CCc1ccc(-n2nc3ccc(NC(=O)c4cc5ccccc5o4)cc3n2)cc1`: the survival was 65% (inactive).

Regarding `Cc1cc(C)cc(NC(=O)C2CCCN2S(=O)(=O)c2ccc3nc(-c4ccccc4)[nH]c3c2)c1` (stereo not given), the survival was 38% (active).

For `CC1CCN(S(=O)(=O)c2nnc(NC(=O)c3cccc(Br)c3)s2)CC1`, the survival is 31% (active).

Regarding `Brc1ccccc1-n1ncc2c1ncn1nc(Cc3ccccc3)nc21`, the survival is 74% (inactive).

In the case of `O=C(NCc1ccc(Cl)cc1)c1ccc(Cn2c(=O)c3cccn3c3cccnc32)cc1`, the survival was 49% (inactive).

In the case of `CC(C)N(Cc1nc(-c2ccc(Cl)cc2)no1)C(=O)c1ccco1`, the survival is 68% (inactive).

Take `COc1ccc(OC)c(NC(=O)c2cc(=O)c3c(C)cc(C)cc3o2)c1`: the survival was 42% (active).

On to `Cc1cc(Cl)ccc1NC(=O)CN1C(=O)C(=O)c2ccccc21`, for which the survival is 71% (inactive).

Turning to `Cn1nnc(C(O)CNCc2ccc(F)cc2)n1` (stereo not given), the survival is 105% (inactive).

On to `COc1cccc(NS(=O)(=O)c2ccc3[nH]cc(C(=O)N(C)C4CCCCC4)c(=O)c3c2)c1`, for which the survival was 98% (inactive).

`CS(=O)(=O)N1CCC(c2nc3c(nnn3Cc3ccc(F)cc3)c(=O)[nH]2)CC1`: the survival was 102% (inactive).

Turning to `Oc1ccccc1Nc1nc2ccccc2n2nnnc12`, the survival was 80% (inactive).

Consider `CCC(CC)C(=O)Nc1cccc(-c2nc3cccnc3s2)c1`, for which the survival is 80% (inactive).

Regarding `CC(=O)Nc1ccc(NC(=O)c2oc3ccc4c(c3c2C)C(=O)CC(C)(C)O4)cc1`, the survival is 75% (inactive).

For the compound `CCCCNC(=O)c1cc(-c2ccc(Cl)c(Cl)c2)on1`, the survival is 45% (active).

Take `Cc1cc(C)cc(-n2ccnc2SCC(=O)Nc2nc3ccccc3s2)c1`: the survival was 71% (inactive).

On to `COc1ccc(C2CC(=O)N(CC(=O)Nc3cc(C)ccc3C)c3ccccc3S2)cc1` (stereo not given), for which the survival was 79% (inactive).

As to `Cc1cccc(C(=O)NC(c2n[nH]c(=S)n2C)C(C)C)c1` (stereo not given), the survival was 111% (inactive).

Regarding `O=C(NCC(c1cccnc1)N1CCc2ccccc21)c1cccc(F)c1` (stereo not given), the survival is 44% (active).

Consider `CCN(CC)C(=O)/C(=C\c1ccc(OC)c(OC)c1)n1ccccc1=O`, for which the survival was 103% (inactive).

As for `CCn1c(CNC(=O)c2ccc(OC)cc2)nnc1SCC(=O)Nc1ccc(F)cc1`, the survival was 130% (inactive).

For `COc1ccc(CNC(=O)Cn2ncc3c(=O)oc4ccccc4c32)c(OC)c1`, the survival is 89% (inactive).

For the compound `CSc1ncc(C(=O)N2CCN(c3cc(C)ccc3C)CC2)c(C)n1`, the survival is 72% (inactive).

In the case of `OC1COCc2nc3ccccc3n2C1` (stereo not given), the survival was 57% (active).

As for `CCC(C(=O)Nc1cc(OC)ccc1OC)n1c(C)c2cnn(-c3ccccc3)c(=O)c2c1C` (stereo not given), the survival is 107% (inactive).

As for `Cc1ccc(C2C=C(c3ccccc3)Nc3nc(NS(C)(=O)=O)nn32)cc1` (stereo not given), the survival was 67% (inactive).

For `CCOc1ccccc1N1CC(c2nc3ccccc3n2CCCCOc2ccccc2)CC1=O` (stereo not given), the survival was 59% (inactive).

Regarding `COc1cccc(CNC(=O)C2CCCN(S(=O)(=O)c3cn(C)cn3)C2)c1` (stereo not given), the survival was 75% (inactive).

Turning to `Cc1ccc2c(=O)cc(C(=O)NCc3ccccc3)oc2c1`, the survival is 39% (active).

For `CCCOC(=O)c1c(NC(=O)c2cc3ccccc3c(=O)o2)sc2c1CCC(C)C2` (stereo not given), the survival is 112% (inactive).

`Cc1ccc(CCNc2nc3c(S(=O)(=O)c4ccc(C)cc4)nnn3c3ccsc23)cc1`: the survival is 108% (inactive).

On to `CCc1nnc(NC(=O)c2cc(=O)c3cc(C)ccc3o2)s1`, for which the survival was 79% (inactive).

In the case of `O=C(CSc1cn(CC(=O)N2CCCCC2)c2ccccc12)NCc1ccc(F)cc1`, the survival is 70% (inactive).

For the compound `Cn1c2ccccc2c2nnc(SCC(N)=O)nc21`, the survival was 76% (inactive).

In the case of `O=C(COc1ccccc1Cl)Nc1nnc(S(=O)(=O)N2CCCC2)s1`, the survival is 39% (active).

`CC1CCc2c(sc3nnn(CC(=O)Nc4cccc(C(F)(F)F)c4)c(=O)c23)C1` (stereo not given): the survival was 70% (inactive).

Take `CC(=O)N1c2ccccc2C(=O)C1N1CCN(c2ccccc2F)CC1` (stereo not given): the survival is 90% (inactive).

With `COc1ccccc1N1CCN(c2cc(N3CCCC3)nc(C)n2)CC1`, the survival is 98% (inactive).

Regarding `O=C(Nc1ccccc1F)NC1CCN(Cc2nnnn2Cc2ccc(F)cc2)CC1`, the survival is 96% (inactive).

On to `COc1ccc(C)cc1NS(=O)(=O)c1ccc2oc(=O)c3ncn(C)c3c2c1`, for which the survival was 77% (inactive).

As for `O=C(COc1ccccc1)Nc1c(Cl)ccc2nsnc12`, the survival is 74% (inactive).

As to `Cc1ccc(Cl)cc1-n1ncc2c(NC3CCCCC3)ncnc21`, the survival was 54% (inactive).

Consider `COC(=O)c1nnn(-c2ccc(Br)cc2)c1C(=O)OC`, for which the survival is 79% (inactive).

With `CC(C)Oc1ccc(CSCCN)cc1`, the survival was 90% (inactive).

Consider `COc1cc(NC(=O)Cn2cnc3sc(C)c(S(=O)(=O)N4CCC(C)CC4)c3c2=O)cc(OC)c1OC`, for which the survival was 111% (inactive).

Regarding `CCN1C(=O)/C(=C\C=C2/N(CC)c3ccc(C(=O)OC)cc3N2CC)SC1=S`, the survival is 78% (inactive).

As for `Cc1cccc(/C=C(\C#N)c2nc3ccccc3c(=O)[nH]2)c1`, the survival is 91% (inactive).

For the compound `Cc1ccc(OCCSc2nc3ccccc3n2CC(=O)NC(C)C)cc1`, the survival is 52% (inactive).

On to `COc1ccc(N2CCOCC2)cc1`, for which the survival is 89% (inactive).

On to `Cc1cc(=O)n(Cc2cccc(Cl)c2)c2c1c(C)nn2C`, for which the survival was 102% (inactive).

Consider `CCn1nc(C)c(CCN(C)C(=O)Nc2ccc(C)c(Cl)c2)c1C`, for which the survival was 88% (inactive).

As for `Nc1ccc2nc(SCCOc3ccccc3)sc2c1`, the survival is 88% (inactive).

As for `COc1cccc(-n2cc(C(=O)NCc3ccc(C)cc3)c3ccccc3c2=O)c1`, the survival was 81% (inactive).

Regarding `COc1ccc(-c2nnc(SCC(=O)NC3CCCC3)nc2-c2ccc(OC)c(OC)c2)cc1OC`, the survival was 47% (active).
